Lassa entry inh: qHTS for Inhibitors of binding or entry into cells for Lassa Virus. Lassa virus pseudotype entry inhibition, cell reporter. Potency, µM (titrated, usually from 37.9 µM), inactives show at the top dose activity change, negative = inhibition, most hits filed as inhibitors. hit rate 1.2% among 300,000. AID 540256, 2011; calls by dose curve; tested in HEK293 cells; also: nearly all actives have a fitted effect of over 50% in size
VACV mCherry inh: qHTS for Stage-Specific Inhibitors of Vaccinia Orthopoxvirus: mCherry Reporter Primary qHTS; AID 720579, 2013; Potency, µM (doses to about 36.5 µM), for the others: top-dose activity change, negative = inhibition, hits mostly inhibitors; hit rate 0.63% among 310,000; Vaccinia virus mCherry reporter infection, fluorescence; calls by dose curve; tested in A549 cells; also: nearly all actives have a fitted effect of over 35% in size
FMDV inh: High Throughput Screening for Foot and Mouth Disease Virus Antivirals. FMDV antiviral cell-based qHTS. Potency, µM (top dose mostly 57.9 µM), without a hit: at the highest dose activity change, negative = inhibition, most hits filed as inhibitors. hit rate 1.2% among 410,000. AID 1159524, 2015; calls by dose curve; tested in HEK293T cells; also: read-out not given here; nearly all actives have a fitted effect of over 45% in size
Sm TGR inh: qHTS Assay for the Inhibitors of Schistosoma Mansoni Peroxiredoxins. purified TGR, DTNB reduction, TNB absorbance 405 nm. Schistosoma mansoni thioredoxin glutathione reductase (TGR), Q962Y6. Potency, µM (top dose mostly 114 µM), for the others: at the highest dose activity change, negative = inhibition, actives largely listed as inhibitors. hit rate 3% among 360,000. AID 485364, 2010; active = well fitted inhibition curve with a large enough effect; inconclusive = small, poorly fitted or top-dose-only effect; inactive = no such curve, though single readings can be large or run the other way; also: nearly all actives have a fitted effect of over 60% in size
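TGR 20 nM + NADPH 100 uM (dispensed conc.), cpd preinc 15 min RT; start with NADPH (500 uM addition) then DTNB (15 mM addition). Kinetic TNB absorbance, 405 nm filter. Four-parameter Hill fit across titration.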
MARV entry inh: qHTS for inhibitors of binding or entry into cells for Marburg Virus; Marburg virus pseudotyped entry inhibition, cell reporter; Potency, µM (top dose mostly 37.8 µM), inactives show top-dose activity change, negative = inhibition, most hits filed as inhibitors; hit rate 1.8% among 300,000; AID 540276, 2011; calls by dose curve; tested in HEK293 cells
Vaccinia Venus: qHTS for Stage-Specific Inhibitors of Vaccinia Orthopoxvirus: Venus Reporter Primary qHTS; Vaccinia virus Venus reporter expression, fluorescence; Potency, µM (highest dose often 36.5 µM), for inactives: at the highest dose activity change, negative = inhibition, most hits filed as inhibitors; hit rate 0.46% among 330,000; AID 720580, 2013; calls by dose curve; tested in A549 cells; also: nearly all actives have a fitted effect of over 30% in size
The depositor's hits bear a star; i = inactive; ? = inconclusive; nt = no result shown; [ ] = dose if it differs, or a comment. An excerpt weighted towards active compounds, which were near 5.4% of everything screened. % is scaled to controls: 0 for no effect and ±100 for the full control effect; potency is read from the fitted curve at half-maximal effect.

SMILES | Lassa entry inh | VACV mCherry inh | FMDV inh | Sm TGR inh | MARV entry inh | Vaccinia Venus
CCCC1NC(=S)N(C2CCCCC2)C1=O (configuration not stated) | 5% | -19% | -3% | -4% | -5% | -14%
COc1cccc(CN(C)C(=O)c2cc(-c3ccc(F)cc3)nc3ccccc23)c1 | ? | -28% | -27% | 2.2µM* | ? | -24%
CCN(c1cc(C)cc(C)c1)S(=O)(=O)c1nnc(NC(=O)c2cccs2)s1 | ? | -7% | 4% | 0% | nt | -9%
C[C@H]1C[C@@H](C)O[C@@]2(C1)C(=O)N(CC1CC1)c1ccccc12 | nt | nt | nt | nt | -21%[14.2 µM] | nt
CC(C)Nc1nc(Cl)nc(N(C#N)CN2C(=O)c3ccccc3S2(=O)=O)n1 | nt | nt | ? | 20µM* | nt | nt
COc1cc(/C=C2\CC(C(C)(C)C)C/C(=C\c3cc(OC)c(OC)c(OC)c3)C2=O)cc(OC)c1OC (configuration not stated) | nt | nt | 14µM* | 2% | nt | nt
COc1cccc(-n2ccnc2SCC(=O)Nc2ccc(Cl)c(Cl)c2)c1 | 0%[46.1 µM] | i | -7% | -1% | nt | -9%
CCCCOc1ccc(/C=C/C(=O)OCC(=O)N2CC(=O)Nc3ccccc32)cc1OCC | -24% | -21% | 13µM* | 2% | -8% | ?
Fc1ccccc1/C=C/c1ccc2ccccc2n1 | 2.5µM* | -4% | 10µM* | -13% | ? | -19%
O=C(Cn1cc(SCc2ccc(C(F)(F)F)cc2)c2ccccc21)N1CCCCC1 | ? | -18% | 0% | 4% | nt | -19%
c1ccc(-c2cnc(CSc3ncnc4sccc34)o2)cc1 | 4% | -19% | -6% | 10µM* | -11% | -19%
O=C(Cc1ccc(S(=O)(=O)N2CCOCC2)s1)Nc1ccccc1Br | nt | nt | -21% | -15% | nt | nt
O=C(/C=C/c1ccco1)N1CCN(S(=O)(=O)c2cccs2)CC1 | 6% | 0% | -26% | 3.5µM* | 0%[46.1 µM] | 7%
Cc1cc(N/N=C/c2ccccc2Cl)nc(NCc2ccccc2)n1 | ? | 13µM* | ? | 2% | ? | ?
CCOC(=O)c1c(C)nc2sc(C(N)=O)c(N)c2c1-c1ccccc1 | -17% | nt | -20% | -3% | -15% | ?
COC(=O)N1C(=O)[C@](c2ccc(Cl)cc2)(C(C)C)N1C(=O)OC | nt | -19% | -9% | 10µM* | nt | ?
Cc1cc(Br)c(NC(=O)CCl)c(Br)c1 | -14% | ? | ? | 32µM* | ? | ?
Cc1cccc(Cn2cc(C=O)c3ccccc32)c1 | ? | i | -18% | 16% | ? | -13%
Cc1ccccc1N1CCN(CCC(=O)Nc2ccc(F)cc2)CC1 | nt | nt | -9% | 40µM* | nt | nt
CC/C(=N\Nc1ccccc1)c1c(O)n(-c2ccccc2)c(=O)[nH]c1=O | 10µM* | -12% | -30% | 6% | -19% | -23%
COc1ccccc1OC1=NS(=O)(=O)c2ccccc21 | 11% | -6% | 40µM* | ? | 6% | -9%
O=c1c2ccccc2sc2c(CO)ccc(NCCN3CCCCC3)c12 | ? | ? | ? | nt | ? | 10µM*
Cc1c(C(=O)N2CC3CCC2C3)sc2ncnc(NCCc3ccccn3)c12 (configuration not stated) | nt | -13% | -9% | nt | nt | -8%
CC(=O)Nc1ccc(NS(=O)(=O)c2ccc(CN3C(=O)c4cccnc4C3=O)cc2)cc1 | -3%[46.1 µM] | i | 8% | 0% | 9%[46.1 µM] | -13%
CC(=O)/C=C/c1ccc(C)o1 | 2% | i | -7% | 7.1µM* | 16% | -7%
O=C(Nc1ccc(C(=O)OCc2cc(=O)n3nc(C4CC4)sc3n2)cc1)c1ccccc1 | 15%[46.1 µM] | -10% | ? | 3% | nt | -12%
COc1ccc(/C=C/C(=O)c2ccoc2)cc1 | -4% | i[1.46 µM] | -2% | -41% | -1% | -8%

Screens: PubChem, National Center for Advancing Translational Sciences (NCATS)
